A short description of assay [1]: qHTS of pediatric cancer cell lines to identify multiple opportunities for drug repurposing: Primary screen for BT-12 cells (AID 1347101). Note: nearly all actives have a fitted effect of over 25% in size. Note: potency is the fitted concentration of half-maximal effect. The essentials: (§1)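 Cells (500-1,000/well) rested 5 h, then received compounds for 48 h; metabolically active cells were measured by CellTiter-Glo luminescence. Final concentrations spanned up to 46 µM (MIPE, 11-point) or 0.59 nM-46 µM (NPC, 8-point) in primary screens, 11-point in follow-ups.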
(In general: Quantitative high-throughput screening tests each substance at several concentrations.)

Assay [2] is described as follows: qHTS of pediatric cancer cell lines to identify multiple opportunities for drug repurposing: Primary screen for RD cells (AID 1347104). Note: nearly all actives have a fitted effect of over 55% in size. Note: potency is the fitted concentration of half-maximal effect. The method, boiled down:
(§2)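 Luminescence from CellTiter-Glo served as readout of metabolically active cells after 48 h compound exposure. Titrations: MIPE 11-point, from 0.78 nM; NPC 8-point, from 0.59 nM (final). Concentration-response curves came straight from the primary screen.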

A short description of assay [3]: qHTS of pediatric cancer cell lines to identify multiple opportunities for drug repurposing: Primary screen for control Hh wild type fibroblast cells (AID 1347106). Note: nearly all actives have a fitted effect of over 55% in size. Note: potency is the fitted concentration of half-maximal effect. The method, boiled down:
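Cells (500-1,000/well) in growth media were settled 5 h at 37 degrees C, then given compounds for 48 h. Viability was read as CellTiter-Glo luminescence. Primary runs used MIPE at 11 points (0.78 nM-46 µM) and NPC at 8 points (0.59 nM-46 µM); follow-ups used 11 points.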

Assay [4] in a line: qHTS of pediatric cancer cell lines to identify multiple opportunities for drug repurposing: Primary screen for Rh30 cells (AID 1347107). Note: series mostly up to about 46 µM; nearly all actives have a fitted effect of over 75% in size. The essentials:
(§3)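 Viability after 48 h compound treatment at 37C, 500-1,000 cells/well, read as ATP luminescence with CellTiter-Glo. Primary screens used 11-point (MIPE, 0.78 nM-46 µM) or 8-point (NPC, 0.59 nM-46 µM) final concentrations; follow-up screens used 11-point dilutions.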

The nature of assay [5]: qHTS of pediatric cancer cell lines to identify multiple opportunities for drug repurposing: Primary screen for Rh41 cells (AID 1347108). Note: nearly all actives have a fitted effect of over 70% in size. Note: potency is the fitted concentration of half-maximal effect. The essentials: as §2
A short description of assay [6]: qHTS of pediatric cancer cell lines to identify multiple opportunities for drug repurposing: Confirmatory screen for NB1643 cells (AID 1347109). Note: nearly all actives have a fitted effect of over 45% in size. The method, boiled down: as §3
The nature of assay [7]: qHTS of pediatric cancer cell lines to identify multiple opportunities for drug repurposing: Confirmatory screen for A673 cells (AID 1347110). Note: potency is the fitted concentration of half-maximal effect; nearly all actives have a fitted effect of over 65% in size. The essentials: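 Concentration-response curves came straight from titrations: 11 points (0.78 nM to 46 µM) for MIPE and several concentrations (0.59 nM to 46 µM) for NPC in primary, 11 points in follow-up. Readout: ATP luminescence at 48 h.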

Assay [8] can be described thus: qHTS of pediatric cancer cell lines to identify multiple opportunities for drug repurposing: Confirmatory screen for SK-N-MC cells (AID 1347111).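 Note: potency is the fitted concentration of half-maximal effect; cells exposed to compound for 48 h before the readout; nearly all actives have a fitted effect of over 70% in size.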 The essentials:
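SK-N-MC cells at 500-1,000 cells/well in growth media were pre-incubated 5 h, then exposed to compounds at 11-point dilutions for 48 h at 37 degrees C, 5% CO2. Viability was read as CellTiter-Glo luminescence.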

Assay [9] is described as follows: qHTS of pediatric cancer cell lines to identify multiple opportunities for drug repurposing: Confirmatory screen for BT-12 cells (AID 1347112). Note: potency is the fitted concentration of half-maximal effect; nearly all actives have a fitted effect of over 55% in size. The essentials: as §3
Assay [10] is described as follows: qHTS of pediatric cancer cell lines to identify multiple opportunities for drug repurposing: Confirmatory screen for LAN-5 cells (AID 1347113). Note: potency is the fitted concentration of half-maximal effect; nearly all actives have a fitted effect of over 65% in size. The essentials:
as §3

A short description of assay [11]: qHTS of pediatric cancer cell lines to identify multiple opportunities for drug repurposing: Confirmatory screen for DAOY cells (AID 1347114). Note: potency is the fitted concentration of half-maximal effect; nearly all actives have a fitted effect of over 65% in size. The essentials: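 Viability measured as metabolically active cells via CellTiter-Glo luminescence following 48 hours of compound exposure, 11-point dilutions in confirmatory testing. 500-1,000 cells/well plated 5 hours before dosing; controls were DMSO and 2.3 µM bortezomib.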

Assay [12] is described as follows: qHTS of pediatric cancer cell lines to identify multiple opportunities for drug repurposing: Confirmatory screen for NB-EBc1 cells (AID 1347115). Note: nearly all actives have a fitted effect of over 45% in size. The method, boiled down: as §3
Assay [13] in a line: qHTS of pediatric cancer cell lines to identify multiple opportunities for drug repurposing: Primary screen for NB1643 cells (AID 1347099). Note: nearly all actives have a fitted effect of over 50% in size. The method, boiled down: as §2
Assay [14] is described as follows: qHTS of pediatric cancer cell lines to identify multiple opportunities for drug repurposing: Primary screen for LAN-5 cells (AID 1347100). The method, boiled down:
as §3

A short description of assay [15]: qHTS of pediatric cancer cell lines to identify multiple opportunities for drug repurposing: Primary screen for Rh18 cells (AID 1347102). Note: nearly all actives have a fitted effect of over 65% in size. Note: potency is the fitted concentration of half-maximal effect. The method, boiled down:
as §3

Assay [16] in a line: qHTS of pediatric cancer cell lines to identify multiple opportunities for drug repurposing: Primary screen for OHS-50 cells (AID 1347103). Note: nearly all actives have a fitted effect of over 40% in size. Note: potency is the fitted concentration of half-maximal effect. The method, boiled down: as §1
Assay [17] in a line: qHTS of pediatric cancer cell lines to identify multiple opportunities for drug repurposing: Primary screen for MG 63 (6-TG R) cells (AID 1347105). Note: nearly all actives have a fitted effect of over 50% in size. Note: potency is the fitted concentration of half-maximal effect. The method, boiled down:
as §2

Results filed as inconclusive are left out. The source made the active and inactive calls. Calls come from the whole dose curve; as a rule, active = well fitted curve in the direction sought with a large enough effect; inconclusive = small, poorly fitted or top-dose-only effect, or another doubt; inactive = no such curve, though single readings can be large; an effect the other way counts as inactive or inconclusive.

Regarding `CC(C)c1nn(-c2c(Cl)cccc2Cl)c2nc(Cc3ccc(OCCO)cc3)[nH]c(=O)c12`, the Potency in assay [1] is 54.4 nM (active); in assay [2], 132 nM (active); in assay [5], 372 nM (active); in [7], 131 nM (active); in assay [8], 117 nM (active); in assay [9] it was 82.7 nM (active). The values for the Potency in assay [10] and in assay [11] were 41.4 nM (active) and 208 nM (active), respectively. Besides, the Potency entry in assay [3], in [4], in [6] and in assay [12] was “inactive” each time.

Regarding `Cn1c2cc(S(C)=O)sc2c2cnn(Cc3cccc(N)c3)c(=O)c21` (stereo not drawn), the Potency entry in assay [13], in [14], in assay [1], in [15], in [16] and in assay [2] was “inactive” in each case. The Potency result in assay [17], in [3] and in assay [4] was “inactive” in each case.

Consider `O=C(O)Cn1nnc(-c2cc(N3CCC(Oc4cc(F)ccc4Br)CC3)no2)n1`, for which the Potency entry in assay [13], in assay [14], in assay [1], in assay [15], in assay [17] and in [3] was “inactive” each time. In addition, the Potency result in assay [4] and in [5] was “inactive” in each case.

`O=C(NCCS(=O)(=O)c1ccc(C(F)(F)F)cn1)c1ccc(Cl)cc1`: the Potency entry in [13], in assay [14], in assay [1], in assay [15], in assay [2] and in assay [17] was “inactive” each time. The Potency entry in assay [3] and in assay [4] was “inactive” in each case.

For `CC(C)=CCCC(C)=CCCC(C)=CCSc1ccccc1C(=O)O`, in [13], the Potency entry is “inactive”. For the same molecule, the Potency in assay [15] was 11800 nM (active); in [16], 1530 nM (active); in assay [17], 3720 nM (active); in assay [3], 8330 nM (active); in assay [5], 4690 nM (active).

The record behind these values is PubChem BioAssay (NCATS).
